PubChem BioAssay (NCATS)
Values joined by “and” are separate entries in the source; they are usually repeats but may differ in a detail not shown here. Identical values can stand only once. Inconclusive results are not listed. Where a structure was tested more than once in an assay, its records may differ in their call. Active and inactive are the calls of the source. Unless noted, the call rests on the fitted dose curve; in most records, active means well fitted curve in the direction sought with a large enough effect; inconclusive means small, poorly fitted or top-dose-only effect, or another doubt; inactive means no such curve, though single readings can be large; an effect the other way counts as inactive or inconclusive.

Assays:
Tov112D = assay: Primary qHTS to identify gynecologic anti-cancer compounds using libraries of approved drugs and bioactive compounds (AID 1345084); conditions: Gynecologic cancer cell panel viability, ATPlite luminescence, 48 h; series mostly up to 57.5 µM; further: nearly all actives have a fitted effect of over 55% in size; further: potency means the concentration at half of the fitted maximal effect
How it was run: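 ATP-based viability (ATPlite), 1,000 cells/well, 16 h pre-incubation, 48 h compound at 37 C, 5% CO2, 15 min RT before read.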

[1] = Drug repurposing screens with cells derived from glioblastoma tumor samples (AID 1345199); conditions: GBM patient neurospheres viability, ATP luminescence, 48 h; further: nearly all actives have a fitted effect of over 40% in size; further: potency means the concentration at half of the fitted maximal effect; on activity, negative = cell killing: on the % scale 0 is the no-effect control and ±100 the full control effect
How it was run: (§1)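 Four patient lines of CD133+ GBM neurospheres were screened at several concentrations; hits were retested in those lines plus three slower-growing GBM lines, using 48-hour treatment and ATP-based viability.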

astro = assay: as above; conditions: viability, ATP luminescence, 48 h; series mostly up to 45.9 µM
How it was run: as §1

[2] = target: Nuclear receptor subfamily 1 group I member 2 (Rattus norvegicus) (UniProt Q9R1A7); assay: qHTS assay for small molecule activators of the rat pregnane X receptor (rPXR) signaling pathway (AID 651751; call rule not given here; further: 0% is about no effect); conditions: rPXR reporter cells, luciferase (One-Glo), 24 h
Sequence of Nuclear receptor subfamily 1 group I member 2 (Rattus norvegicus) (Q9R1A7 whole entry, looked up): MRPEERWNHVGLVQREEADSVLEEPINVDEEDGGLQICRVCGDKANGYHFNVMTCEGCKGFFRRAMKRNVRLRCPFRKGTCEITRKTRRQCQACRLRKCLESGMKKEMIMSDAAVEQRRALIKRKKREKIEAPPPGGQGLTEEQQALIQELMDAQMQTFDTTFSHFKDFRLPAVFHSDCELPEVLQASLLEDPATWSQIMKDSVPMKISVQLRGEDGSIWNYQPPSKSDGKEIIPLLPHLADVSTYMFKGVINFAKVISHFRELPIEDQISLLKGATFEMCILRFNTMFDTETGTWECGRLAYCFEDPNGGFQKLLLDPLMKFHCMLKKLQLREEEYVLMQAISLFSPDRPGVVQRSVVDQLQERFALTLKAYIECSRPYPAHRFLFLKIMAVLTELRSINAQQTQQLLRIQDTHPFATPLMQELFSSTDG

[3] = qHTS assay for small molecule activators of the human pregnane X receptor (PXR) signaling pathway (AID 720659; call rule not given here; further: 0% is about no effect)
[4] = at 45.9 µM (top of the series), tumour line B
[5] = at 45.9 µM (top of the series), tumour line D
[6] = at 46 µM (top of the series), tumour line A
[7] = at 46.1 µM (top of the series), tumour line C
[8] = at 91.6 µM (top of the series), tumour line A
[9] = at 91.6 µM (top of the series), tumour line B
[10] = at 91.6 µM (top of the series), tumour line D
[11] = at 99.2 µM (top of the series), tumour line C

C1N2CN3CN1CN(C2)C3
Potency (Tov112D): inactive
activity, negative = cell killing [1, 4]: -5.59% (inactive)
activity, negative = cell killing [1, 5]: -12.9% (inactive)
activity, negative = cell killing [1, 6]: -29.1% (inactive)
activity, negative = cell killing [1, 7]: 5.12% (inactive)
Potency (astro): inactive

CC(=O)Nc1c(I)c(NC(C)=O)c(I)c(C(=O)O)c1I
Potency (Tov112D): inactive
activity, negative = cell killing [1, 4]: -4.92% (inactive)
activity, negative = cell killing [1, 5]: -9.58% (inactive)
activity, negative = cell killing [1, 6]: -18.7% (inactive)
activity, negative = cell killing [1, 7]: -9.62% (inactive)
Potency (astro): inactive

CCNC(=O)NCCCOc1cccc(CN2CCCCC2)c1
Potency (Tov112D): inactive
activity, negative = cell killing [1, 4]: -3.43% (inactive)
activity, negative = cell killing [1, 5]: -22.4% (inactive)
activity, negative = cell killing [1, 7]: -25.1% (inactive)
Potency ([1]; tumour line A): 17.8 µM (active)
Potency (astro): inactive

O=C(O)CCCC[C@@H]1SC[C@@H]2NC(=O)N[C@@H]21
Potency (Tov112D): inactive
activity, negative = cell killing [1, 4]: -20.7% (inactive)
activity, negative = cell killing [1, 5]: -14.6% (inactive)
activity, negative = cell killing [1, 7]: -26% (inactive)
Potency ([1]; tumour line A): 17.8 µM (active)
Potency (astro): inactive

CCOC(=O)Cn1cccc1-c1nc(-c2ccc(OC)cc2)c(-c2ccc(OC)cc2)s1
Potency (Tov112D): inactive
activity, negative = cell killing [1, 4]: -12.2% (inactive)
activity, negative = cell killing [1, 5]: -21.7% (inactive)
activity, negative = cell killing [1, 7]: -5.22% (inactive)
Potency ([1]; tumour line A): 6.31 µM (active)
Potency (astro): inactive

OC1(c2ccc(Cl)c(C(F)(F)F)c2)CCN(CCCC(c2ccc(F)cc2)c2ccc(F)cc2)CC1
Potency (Tov112D): 31.6 µM (active) and inactive

CSc1ccc(/C=C2/C(C)=C(CC(=O)O)c3cc(F)ccc32)cc1
Potency (Tov112D): inactive
activity, negative = cell killing [1, 4]: -6.37% (inactive)
activity, negative = cell killing [1, 5]: -11.2% (inactive)
activity, negative = cell killing [1, 6]: -24% (inactive)
activity, negative = cell killing [1, 7]: -7.45% (inactive)

CCCC(=O)O[C@]1(C(=O)COC(=O)CC)CC[C@H]2[C@@H]3CCC4=CC(=O)CC[C@]4(C)[C@H]3[C@@H](O)C[C@@]21C
Potency (Tov112D): inactive
activity, negative = cell killing [1, 4]: -1.31% (inactive)
activity, negative = cell killing [1, 5]: -7.61% (inactive)
activity, negative = cell killing [1, 6]: -4.97% (inactive)
activity, negative = cell killing [1, 7]: 15.1% (inactive)
Potency (astro): inactive

CO/N=C(/C(=O)N[C@@H]1C(=O)N2C(C(=O)OCOC(=O)C(C)(C)C)=C(C)CS[C@H]12)c1csc(N)n1
Potency (Tov112D): inactive
activity, negative = cell killing [1, 4]: -3% (inactive)
activity, negative = cell killing [1, 5]: 4.02% (inactive)
activity, negative = cell killing [1, 6]: -24.5% (inactive)
activity, negative = cell killing [1, 7]: 0.657% (inactive)
Potency (astro): inactive

CCCc1c2oc(C(=O)O)cc(=O)c2cc2c(=O)cc(C(=O)O)n(CC)c12
Potency (Tov112D): inactive
activity, negative = cell killing [1, 4]: -3.36% (inactive)
activity, negative = cell killing [1, 5]: -8.4% (inactive)
activity, negative = cell killing [1, 6]: -11% (inactive)
activity, negative = cell killing [1, 7]: -12.7% (inactive)
Potency (astro): inactive

CN1C(=O)CC(C)(c2ccccc2)C1=O (stereo not drawn)
Potency (Tov112D): inactive
activity, negative = cell killing [1, 4]: -1.54% (inactive)
activity, negative = cell killing [1, 5]: 0.352% (inactive)
activity, negative = cell killing [1, 6]: -33.9% (inactive)
activity, negative = cell killing [1, 7]: -2.82% (inactive)
Potency (astro): inactive

Nc1ncnc2nc[nH]c12
Potency (Tov112D): inactive
activity, negative = cell killing [1, 4]: 11.8% (inactive)
activity, negative = cell killing [1, 5]: 4.13% (inactive)
activity, negative = cell killing [1, 6]: -8.57% (inactive)
activity, negative = cell killing [1, 7]: 8.85% (inactive)
Potency (astro): inactive

Cc1ccccc1C(=O)N1CC/C(=N\OS(=O)(=O)O)c2ccc(Cl)cc21
Potency (Tov112D): inactive
activity, negative = cell killing [1, 4]: -4.66% (inactive)
activity, negative = cell killing [1, 5]: -7.25% (inactive)
activity, negative = cell killing [1, 6]: -14.2% (inactive)
activity, negative = cell killing [1, 7]: 2.94% (inactive)
Potency (astro): inactive

O=C1CC[C@H](C(=O)N2CCCCC2)N1
Potency (Tov112D): inactive
activity, negative = cell killing [1, 4]: 5.57% (inactive)
activity, negative = cell killing [1, 5]: 0.144% (inactive)
activity, negative = cell killing [1, 6]: -19.7% (inactive)
activity, negative = cell killing [1, 7]: 1.57% (inactive)
Potency (astro): inactive

O=C(Nc1ccc(S(=O)(=O)N2CCOCC2)cc1)c1cc(Cl)ccc1NS(=O)(=O)c1ccc(Cl)s1
Potency (Tov112D): inactive
activity, negative = cell killing [1, 4]: -15.3% (inactive)
Potency ([1]; tumour line A): 6.31 µM (active)
Potency ([1]; tumour line C): 25.9 µM (active)
Potency ([1]; tumour line D): 15.8 µM (active)
Potency (astro): 31.6 µM (active)

O=C(c1ccccc1)c1ccccc1
Potency (Tov112D): inactive
activity, negative = cell killing [1, 4]: 2.19% (inactive)
activity, negative = cell killing [1, 5]: 8.55% (inactive)
activity, negative = cell killing [1, 6]: -8.04% (inactive)
activity, negative = cell killing [1, 7]: -0.361% (inactive)
Potency (astro): inactive
max response [2]: -0.979% (inactive) and 2.4% (inactive)

Brc1ccccc1-c1ccccc1
Potency (Tov112D): inactive
activity, negative = cell killing [1, 8]: -21.1% (inactive)
activity, negative = cell killing [1, 9]: -9.1% (inactive)
activity, negative = cell killing [1, 10]: -21.1% (inactive)
activity, negative = cell killing [1, 11]: 6.63% (inactive)
Potency (astro): inactive
max response [2]: 13.4% (inactive)
outcome [3]: inactive

Cc1ccc(/C=N/n2c(-c3ccccc3)csc2=S)cc1
Potency (Tov112D): inactive
activity, negative = cell killing [1, 4]: -0.779% (inactive)
activity, negative = cell killing [1, 5]: -6.23% (inactive)
activity, negative = cell killing [1, 7]: -16.1% (inactive)
Potency ([1]; tumour line A): 17.8 µM (active)
Potency (astro): inactive

c1ccc2occc2c1
Potency (Tov112D): inactive
activity, negative = cell killing [1, 8]: -19.3% (inactive)
activity, negative = cell killing [1, 9]: -4.88% (inactive)
activity, negative = cell killing [1, 10]: -16% (inactive)
activity, negative = cell killing [1, 11]: 4.01% (inactive)
Potency (astro): inactive
max response [2]: 2.28% (inactive) and 7.63% (inactive) and -1.22% (inactive)

CN=C(N)NC(=O)Nc1c(C)cccc1C
Potency (Tov112D): inactive
activity, negative = cell killing [1, 4]: -6.83% (inactive)
activity, negative = cell killing [1, 5]: -0.753% (inactive)
activity, negative = cell killing [1, 7]: 0.539% (inactive)
Potency ([1]; tumour line A): 17.8 µM (active)
Potency (astro): inactive
